Data: PubChem BioAssay (NCI)
This is part of a sample that, as a whole, favours compounds with a hit. Of some 83,000 tested, about 20% had one in any assay.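 Testing used 96-well plates and a 48-hour single-concentration exposure. Example: -40 means 40% of the starting cells died.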 Unmarked numbers belong to inactive results. Active and inactive are the calls of the source. Rule for the calls: active = growth percent below 10; inactive = the rest.

What follows are molecules tested on NCI-H522 lung (assay: NCI-60 one-dose screen, 48 h (100 = growth as untreated, 0 = no growth, -100 = all killed)). Settings: 10 µM unless noted.

| Compound | growth |
| --- | --- |
| COc1cc(CNC(=O)C[C@H](C)CCC=C(C)C)ccc1OCc1cn(-c2ccc(Br)cc2)nn1 | 41.6% |
| N#CC1=C(c2cccs2)Nc2c(c(-c3ccccc3)nn2-c2ccccc2)C12C(=O)Nc1ccccc12 (stereo not drawn) | 5.69% (active) |
| N#Cc1c(-c2ccc(F)cc2)nc(SCc2ccc(F)cc2)nc1N1CCNCC1 | -70.4% (active) |
| COc1cc(NC(=O)CSc2nnc(-c3ccc(-c4nc5ccc(Cl)cc5[nH]4)cc3)o2)cc(OC)c1OC | 35% |
| CN(C)c1nc(NCCNS(=O)(=O)c2ccc(C(=O)/C=C/c3ccc(C(F)(F)F)cc3)cc2)nc(N2CCOCC2)n1 | 18.5% |
| COc1cc(CNC(=O)C[C@H](C)CCC=C(C)C)ccc1OCc1cn(-c2ccc(Cl)cc2Cl)nn1 | 55.4% |
| O=C(N=Nc1c(O)[nH]c2ccc(Cl)cc12)c1ccc2nc(-c3ccc(Cl)cc3)[nH]c2c1 | -26.9% (active) |
| CC1=C(C(=O)OCc2ccccc2)C(c2ccc(N(C)C)cc2)n2c(nc3ccccc32)N1 (stereo not drawn) | 8.11% (active) |
| Cn1cc(-c2cc(N)n3nc(-c4c[nH]c5ccc(F)cc45)cc3n2)c2cc(Br)cnc21 | 27.6% |
| CCCCC[C@@H]1C/C=C(\C)[C@@H](O)C(C)(C)C(=O)[C@@H](C)/C=C(\C)[C@@H]2C[C@H](O)C[C@](O)(CC(=O)O1)O2 | 12.5% |
| COc1ccc2c(c1)c(-c1cc(N)n3nc(-c4c[nH]c5ccccc45)cc3n1)cn2C | -70.4% (active) |
| COc1ccccc1NC(=O)N/N=C/c1c[nH]c2ccccc12 | -37.1% (active) |
| CC[C@]12C=CCN3CC[C@@]4(c5ccc(OC)cc5N(C)[C@H]4[C@@](O)(C(=O)OC)[C@@H]1OC(=O)CCCC[P+](c1ccc(F)cc1)(c1ccc(F)cc1)c1ccc(F)cc1)[C@@H]32 | -11.6% (active) |
| Cc1ccc(Cl)cc1NC(=O)Nc1nc2ccc([N+](=O)[O-])cc2s1 | -36.8% (active) |
| Nc1nnc(CS(=O)(=O)c2ccccc2)s1 | 80.8% |
| N#CC1=C(c2cccs2)Nc2c(c(-c3ccccc3)nn2-c2ccccc2)C12C(=O)Nc1ccc(Br)cc12 (stereo not drawn) | -12.4% (active) |
| N#Cc1ccc(C(=O)CSc2nc3c(c(Nc4ccc(S(N)(=O)=O)cc4)n2)CCC3)cc1 | 44.6% |
| Cc1cccc(-c2ccccc2Oc2ccc3nnc(Cl)n3n2)c1 | 102% |
| COC(=O)c1cc(C(=O)CBr)n2c1ccc1c3ccccc3ccc12 | 59.1% |

| Compound | growth |
| --- | --- |
| O=C(Cn1c(/C=C/c2ccc([N+](=O)[O-])cc2)nc2ccccc2c1=O)Nc1ccccc1 | 79.5% |
| CC(C)C[C@H](NC(=O)CNC(=O)C[C@H]1O[C@@H]2OC3(C)CC[C@H]4[C@H](C)CC[C@@H]([C@H]1C)[C@@]24O3)B(O)O | -74.3% (active) |
| COc1ccccc1/C=C/c1cccc(NC(=S)NCCCCN(C)C)c1 | -66% (active) |
| CCCn1c(NC(=O)c2cccc(C(N)=O)c2)nc2cc(CN3CCCCC3)ccc21 | 83.1% |
| Fc1cccc(CNc2nc(SCCN3CCOCC3)nc3c2cnn3CC(Cl)c2ccc(Br)cc2)c1 (stereo not drawn) | 36.8% |
| COc1ccc(NC(=O)Nc2nc3ccc([N+](=O)[O-])cc3s2)cc1 | 1.25% (active) |
| O=C1c2cccc3c(N4CCN(c5ccccc5)CC4)ccc(c23)C(=O)N1c1cccc(-c2nn(-c3ccccc3)cc2-c2nc3ccccc3s2)c1 | 108% |
| Clc1ccccc1Nc1nnc(-c2c[nH]c3ccccc23)o1 | -25.1% (active) |
| Nc1nnc(-c2cncc(Br)c2)c(-c2c[nH]c3ccc(Br)cc23)n1 | 17.9% |
| O=C(CSc1nc2ccccc2c(=O)[nH]1)NNC(=O)c1ccccc1Cl | 104% |
| COc1c2c(c(Br)c3c1C(CCc1ccccc1)N(C)CC3)OCO2 (stereo not drawn) | 56.9% |
| Cn1cc(-c2cc3nc(-c4c[nH]c5ccccc45)cc(N)n3n2)c2ccccc21 | -65.5% (active) |
| O=C(/C=C1\C(=O)N(Cc2ccccc2)c2ccccc21)c1cc2ccccc2oc1=O | 35.4% |
| O=c1ccc(Cn2c(C(F)(F)F)cc3c(Cl)ncnc32)c[nH]1 | -77.1% (active) |
| O=C1CC(c2ccc(I)cc2)OC2C=Cc3ccccc3C12 (stereo not drawn) | 86.9% |
| COC(=O)c1c(C(=O)OC)c2ccc3c4ccccc4ccc3n2c1C(=O)OC | 100% |
| O=C(N/N=C/c1occc1Br)c1[nH]c2ccc(Br)cc2c1-c1ccccc1 | -86.9% (active) |
| Cn1cc(-c2cc(N)n3nc(-c4c[nH]c5ccccc45)cc3n2)c2cc(Br)ccc21 | -74.7% (active) |
| Cc1ccc2c(c1)/C(=C/C(=O)c1cc3ccccc3oc1=O)C(=O)N2 | -94.4% (active) |
